Data published in PubChem BioAssay AID434955 (Southern Research Specialized Biocontainment Screening …, 2010).
Hit rate of the full screen: of about 330,000 compounds, about 880 (0.27%) were called active. Inconclusive results (about 1%) are left out. The rule behind the calls is not given here. A selection follows.

Test: beta-lactam sensitization of Mtb H37Rv, H37Rv (AID 434955);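 note: growth measured after seven days incubation then overnight dye step; 0% = bacteria only wells and 100% = bacteria with antibiotic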
Conditions: M. tuberculosis H37Rv growth with meropenem, percent inhibition, at 25 µM
[1] = measured here: primary screen without meropenem

SMILES	inhibition (stronger effect = higher value)	inhibition [1]
CC(C)(C)C1CCc2c(sc3nc(SCC(N)=O)nc(N)c23)C1 (stereo not given)	99.1% (inactive)	99.3%
Brc1ccc(Nc2c3c(nc4ncnn24)CCC3)cc1	-0.68% (inactive)	-2.17%
O=C(NCC(=O)N1CCN(c2ccccc2O)CC1)c1ccc2ccccc2c1	10.4% (inactive)	3.65%
CCN(CCn1cccn1)C(=O)CC1C(=O)NCCN1Cc1cccc(OC)c1OC (stereo not given)	-2.12% (inactive)	0.4%
CC(C)CCN1CCN(Cc2cn[nH]c2C2CCCCC2)CC1CCO (stereo not given)	-6.26% (inactive)	2.27%
CC(=O)C[C@@H](O)CC(=O)[C@H]1OC(=O)CCCCCCc2ccccc21	1.26% (inactive)	-0.35%
C[C@H](CO)N1C[C@H](C)[C@@H](CN(C)S(=O)(=O)c2ccc(F)cc2)Oc2c(NC(=O)Nc3ccccc3)cccc2C1=O	5.19% (inactive)	4.04%
CC1=CC(=O)C=CC1(C)C(Cl)(Cl)Cl (stereo not given)	-0.23% (inactive)	1.78%
CCC(C)NCC(=O)Nc1ccc([N+](=O)[O-])cc1C(=O)Nc1ccccc1F (stereo not given)	-6.32% (inactive)	3.29%
CC1CC(C)CN(S(=O)(=O)c2cccc(C(=O)N3C(=O)c4cccc(N)c4C3=O)c2)C1 (stereo not given)	-7.74% (inactive)	-0.88%
Cc1c(C)c(C)c(S(=O)(=O)N2CCC3(CC2)OCCO3)c(C)c1C	-2.23% (inactive)	-3%
C[C@H]1CN([C@@H](C)CO)C(=O)Cc2cc(NS(C)(=O)=O)ccc2O[C@@H]1CN(C)CC1CC1	-11.2% (inactive)	2.75%
Cc1ccc2nc(-c3ccc(NC(=O)CN(C)S(=O)(=O)c4ccccc4)cc3)sc2c1	11.9% (inactive)	3.33%
CCOC(=O)c1ccc(NC(=O)c2ccc(NC(=O)C3CCCO3)cc2)cc1 (stereo not given)	79.3% (inactive)	83.3%
CCn1c(/C=N/NC(=O)c2ccc(OC)cc2)nc2ccccc21	99.1% (inactive)	99.4%
O=C(Nc1ccc(F)cc1F)N1CCCN(CCOc2ccccc2)CC1	-1.99% (inactive)	-0.11%
CSc1sc(C(=O)NNC(=O)c2ccc(Cl)cc2)c2c1C=CCC2	-5.38% (inactive)	4.57%
Cc1oc2c(F)c(F)c(F)c(F)c2c1S(=O)(=O)Nc1cccc(C(F)(F)F)c1	5.72% (inactive)	5.66%
Cc1ccc(NC(=O)c2nc[nH]c2C(=O)N2CCCCC2)c(C(=O)c2ccccc2)c1	9.07% (inactive)	12.6%
O=C1NC(c2ccccc2)CCC1(Cl)Cl (stereo not given)	0.94% (inactive)	1.7%
COc1ccc(C)cc1NC(=O)C(OC(=O)c1cccc(S(=O)(=O)N(C)c2ccccc2)c1)c1ccccc1 (stereo not given)	-1.94% (inactive)	9.6%
CCOc1ccc2ccccc2c1/C=N/NC(=O)c1c(C)cc(C)[nH]c1=O	-16.1% (inactive)	-1.48%
O=C(NCCCCCCCCCNC(=O)C(F)(F)F)C(F)(F)F	3.21% (inactive)	10.9%
O=C1CC2(CC(c3ccc(Cl)cc3)=NO2)C(=O)N1c1ccccc1 (stereo not given)	-4.42% (inactive)	-1.92%
CCCCC1(C(=O)OCC)NC(c2ccc(O)cc2)C2C(=O)N(c3ccccc3)C(=O)C21 (stereo not given)	-5.62% (inactive)	-0.56%

SMILES	inhibition (stronger effect = higher value)	inhibition [1]
O=C(CCCNS(=O)(=O)c1cccc2nsnc12)NCCN1CCN(c2ccccc2F)CC1	-11.3% (inactive)	-10.3%
CCOc1ccc(NC(=S)NC(=O)/C=C/c2ccc(OC)cc2)c([N+](=O)[O-])c1	-1.27% (inactive)	1.54%
CSc1ccccc1NC(=O)c1ccc2c(c1)CCN2S(C)(=O)=O	-1.11% (inactive)	-0.34%
CCOC(=O)c1c(S(=O)(=O)Nc2ccc(CN3CCC(C)CC3)cc2)c(C)n(C)c1C	-2.23% (inactive)	3.26%
Cc1ccc(S(=O)(=O)N2CCC(C(=O)OCC(=O)N(C)c3ccccc3)CC2)cc1C	-8.73% (inactive)	-4.4%
CC(=O)NC1(c2ccc(F)cc2)CCN(C(=O)c2c(F)cccc2F)CC1	8.64% (inactive)	0.61%
O=C(NCC1CCCO1)C(C(=O)c1ccccc1)n1cc(Cl)ccc1=O (stereo not given)	6.75% (inactive)	-1.73%
O=C(NCc1ccc(F)cc1)C1CCN(C(=O)Nc2ccc(F)cc2)CC1	-23.9% (inactive)	-6%
CC(Nc1nc(C(F)(F)F)nc2ccccc12)c1cccs1 (stereo not given)	4.44% (inactive)	8.98%
CCOC(=O)C1=C(CCc2ccccc2)NC(=O)NC1c1ccc2ccccc2c1 (stereo not given)	30% (inactive)	52.5%
COc1ccccc1NC(=O)COC(=O)CNC(=O)C1CCCCC1	-1.14% (inactive)	-2.95%
CN(C)Cc1ccccc1C1(O)c2ccccc2CSc2ccccc21 (stereo not given)	-0.96% (inactive)	2.09%
CCN(CC)CCn1c(=S)[nH]c2ncccc2c1=O	-13.3% (inactive)	-17.8%
CC(=O)Nc1ccc(N2C(=O)CC(Sc3nccc(C)n3)C2=O)cc1 (stereo not given)	-4.91% (inactive)	-1.37%
CCOc1ccc(CNC(=O)CCC(=O)N2CCSc3ccccc32)cc1	-9.71% (inactive)	-7.82%
O=C(CCc1nc(-c2ccccc2)no1)Nc1cccc(C(=O)NC2CC2)c1	1.26% (inactive)	4.5%
COc1ccc(/C=N/n2c(C)cc(C)cc2=O)cc1	3.19% (inactive)	-1.76%
COC(=O)c1ccc(NS(=O)(=O)c2cc3c4c(c2)C(C)C(=O)N4CCC3)cc1 (stereo not given)	-8.75% (inactive)	-4.77%
CCC1CO/C(=C(\C(=C(Cl)Cl)N2CCOCC2)[N+](=O)[O-])N1 (stereo not given)	-17.5% (inactive)	-10.3%
CCOC(=O)N1CCN(C(=O)C2CCN(S(C)(=O)=O)CC2)CC1	2.13% (inactive)	-5.28%
O=c1[nH]c(=O)n(Cc2ccco2)c2c1C(C(F)(F)F)(C(F)(F)F)N=C(c1ccco1)N2	-12.9% (inactive)	-21.1%
O=c1c2ccccc2ncn1CCCCOc1ccccc1F	-1.85% (inactive)	11.4%
Cn1nc(C(F)(F)F)cc1C(=O)O	-2.73% (inactive)	4.91%
O=C1CC2(CCCC2)Oc2ccc(Cl)cc21	-2.7% (inactive)	-12.8%
COc1ccc(C2C(C(C)=O)=C(O)C(=O)N2c2nccs2)cc1 (stereo not given)	-8% (inactive)	-1.43%
